Composite z-score and z-score data for seven compounds are collected here from PubChem BioAssay.

In experiment [1] the test system is Plasmodium falciparum Sir2 (PF13_0152, Sir2A). In words: Plasmodium falciparum Sir2A binding compounds – biochemical, small-molecule microarray, 635 nm fluorescence, primary screen (AID 1098).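 Also: score merges spot fluorescence intensity with its signal-to-noise ratio.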 The settings on record: fluorescence 635 nm, higher = more signal.
Experiment [2] is described as follows: probe aDKK1 binding to arrayed compounds – biochemical, biotinylated probe, 635/667 nm fluorescence, primary screen (AID 1099).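 Also: score merges 667nm spot fluorescence with signal to noise across triplicate slides.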 The settings on record: small-molecule microarray, higher = more signal.
A short description of experiment [3]: probe aCHRDL2 binding to arrayed compounds – biochemical, biotinylated probe, 635/667 nm fluorescence, primary screen (AID 1100). The settings on record: small-molecule microarray, higher = more signal.
Experiment [4] is described as follows: change in splice reporter luminescence, either direction, cell-based, HEK293, spliceosome inhibition project, primary screen (AID 1101).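 Also: HEK293 cells carrying a splicing-competent luciferase reporter gene; test concentration not given here.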 To be noted: HEK293 splicing luciferase reporter, 24 h, higher = more signal, called active from +8 up or from −8 down. Background: A reporter such as luciferase makes a cellular process visible.
Experiment [5] concerns the target Fibroblast growth factor 10 (Homo sapiens) (UniProt O15520). In words: compounds binding fibroblast growth factor 10 – biochemical, small-molecule microarray, 635 nm fluorescence, primary screen (AID 1102). The settings on record: FGF10 binding, fluorescence 635 nm, higher = more signal.
Experiment [6] relates to glycogen synthase kinase-3 (GSK3A per assay name; protocol says GSK3B). In words: compounds binding glycogen synthase kinase-3 – biochemical, small-molecule microarray, 635 nm fluorescence, GSK3A, primary screen (AID 1103). Also: the record names both GSK3A and GSK3B. The settings on record: fluorescence 635 nm, higher = more signal.
Experiment [7] has as its target Epidermal growth factor receptor (Homo sapiens) (UniProt P00533). The experiment can be described thus: compounds binding epidermal growth factor receptor – biochemical, small-molecule microarray, 635 nm fluorescence, primary screen (AID 1104).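 Also: score merges 667 nm emission intensity with spot signal to noise over triplicate slides.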 To be noted: EGFR binding, higher = more signal.
Experiment [8] deals with Follistatin-related protein 3 (Homo sapiens) (UniProt O95633). In words: compounds binding follistatin-related protein 3 – biochemical, small-molecule microarray, 635 nm fluorescence, primary screen (AID 1105).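 Also: score merges emission near 667 nm and signal to noise per printed spot across three slides.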 The settings on record: FSTL3 binding, higher = more signal.
Chain of Follistatin-related protein 3 (Homo sapiens) (O95633 whole entry, looked up): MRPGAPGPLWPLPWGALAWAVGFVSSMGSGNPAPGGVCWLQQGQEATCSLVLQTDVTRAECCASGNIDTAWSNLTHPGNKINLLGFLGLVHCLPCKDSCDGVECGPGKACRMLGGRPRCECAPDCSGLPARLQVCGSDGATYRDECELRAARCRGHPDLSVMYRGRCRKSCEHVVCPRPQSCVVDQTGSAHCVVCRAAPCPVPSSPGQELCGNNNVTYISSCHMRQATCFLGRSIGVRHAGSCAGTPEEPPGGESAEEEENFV
Experiment [9] concerns the target Dickkopf-related protein 1 (Homo sapiens) (UniProt O94907). In words: small molecules binding DKK1 protein – biochemical, small-molecule microarray, 635 nm fluorescence scan, primary screen (AID 1106).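 Also: score merges emission near 667 nm with signal to noise over three replicate slides.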 To be noted: higher = more signal.
The test system of experiment [10] is Inhibin beta A chain (activin A). The experiment can be described thus: small molecules binding activin A – biochemical, small-molecule microarray, 635 nm fluorescence scan, primary screen (AID 1107).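 Also: mouse activin A protein probed at 4.33 µg/mL on printed slides; score merges bound-protein fluorescence near 667 nm with spot signal-to-noise.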 The settings on record: INHBA, higher = more signal.
Experiment [11] has as its system Human papillomavirus type 1a protein E7 (residues 44-93). In words: small molecules binding HPV E7 44-93 – biochemical, small-molecule microarray, residues 44-93, 635 nm fluorescence, primary screen (AID 1108).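 Also: E7 fragment applied at 1 µg/mL in TBST for 1 h at 4 C; score combines spot fluorescence with its signal to noise ratio.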 The settings on record: fluorescence 635 nm, higher = more signal.
Experiment [12] can be described thus: hepatitis C replication reporter changes, two-sided – Huh7 cells, luciferase reporter, HCV replication inhibitor project, primary screen (AID 1109).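 Also: huh7 hepatoma cells harbouring a luciferase neomycin HCV replicon reporter; luciferase luminescence as measure of HCV replicon replication; test concentration not given here.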 The settings on record: Huh7 HCV replicon luciferase reporter, 48 h; higher = more signal.
The target in experiment [13] is Left-right determination factor 2 (Homo sapiens) (UniProt O00292). In words: small molecules binding LEFTY2 protein – biochemical, small-molecule microarray, 635 nm fluorescence scan, primary screen (AID 1110). To be noted: higher = more signal.
Chain of Left-right determination factor 2 (Homo sapiens) (O00292 whole entry, looked up): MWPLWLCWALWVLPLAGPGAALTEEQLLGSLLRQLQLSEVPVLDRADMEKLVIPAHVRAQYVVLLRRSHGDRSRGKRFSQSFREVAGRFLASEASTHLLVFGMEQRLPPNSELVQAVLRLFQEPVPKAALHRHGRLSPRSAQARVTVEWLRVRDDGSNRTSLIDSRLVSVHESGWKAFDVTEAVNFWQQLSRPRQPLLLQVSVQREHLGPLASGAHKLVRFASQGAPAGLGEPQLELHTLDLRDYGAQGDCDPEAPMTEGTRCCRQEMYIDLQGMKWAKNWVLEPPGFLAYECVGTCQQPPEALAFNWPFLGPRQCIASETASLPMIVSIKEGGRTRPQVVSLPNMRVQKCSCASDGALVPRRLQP
In experiment [14] the target is Calmodulin-1 (Homo sapiens) (UniProt P0DP23). In words: small molecules binding calmodulin-1 with EGTA – biochemical, small-molecule microarray, Cy5-labelled CALM1, profiling panel (AID 1111).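 Also: labelled calmodulin applied in Tris saline Tween buffer holding calcium plus EGTA and DTT.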 To be noted: Cy5-CALM1 binding fluorescence, higher = more signal.
The target is the same in experiment [15]. The experiment can be described thus: small molecules binding Ca-loaded calmodulin-1 – biochemical, small-molecule microarray, Cy5-labelled CALM1, plus calcium, artefact control for SMM control-protein annotation, profiling panel (AID 1112).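 Also: score merges spot fluorescence with signal to noise from triplicate slides.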 The settings on record: Cy5-CALM1 binding fluorescence, higher = more signal.
Experiment [16] is described as follows: probe aWnt5a binding to arrayed compounds – biochemical, biotinylated probe, 635/667 nm fluorescence, primary screen (AID 1113).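 Also: score merges 667 nm fluorescence intensity with signal-to-noise per printed feature.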 The settings on record: small-molecule microarray, higher = more signal.
Experiment [17] in a line: probe aShh binding to arrayed compounds – biochemical, biotinylated probe, 635/667 nm fluorescence, primary screen (AID 1114).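 Also: probe is biotin-labelled aShh protein from a stem cell growth factor screen; measures binding of labelled protein to compounds printed on the slide; score merges feature fluorescence at 667 nm with signal-to-noise.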 To be noted: small-molecule microarray, higher = more signal.
Experiment [18] can be described thus: probe aNog binding to arrayed compounds – biochemical, biotinylated probe, 635/667 nm fluorescence, primary screen (AID 1115).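 Also: probe is biotinylated aNog protein used at 0.15 µg/mL for 1 h at 4 C; z-score combines 667 nm fluorescence of each spot with its signal to noise.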 To be noted: small-molecule microarray, higher = more signal.
For experiment [19], the target named is Torsin-1A-interacting protein 1 (Homo sapiens) (UniProt Q5JTV8). The experiment can be described thus: compound microarray binding of lysate hLAP1 – cell lysate, small-molecule microarray, COS7 lysate, 635/667 nm fluorescence, primary screen (AID 1116). The settings on record: 635 nm fluorescence, higher = more signal.
Chain of Torsin-1A-interacting protein 1 (Homo sapiens) (Q5JTV8 whole entry, looked up): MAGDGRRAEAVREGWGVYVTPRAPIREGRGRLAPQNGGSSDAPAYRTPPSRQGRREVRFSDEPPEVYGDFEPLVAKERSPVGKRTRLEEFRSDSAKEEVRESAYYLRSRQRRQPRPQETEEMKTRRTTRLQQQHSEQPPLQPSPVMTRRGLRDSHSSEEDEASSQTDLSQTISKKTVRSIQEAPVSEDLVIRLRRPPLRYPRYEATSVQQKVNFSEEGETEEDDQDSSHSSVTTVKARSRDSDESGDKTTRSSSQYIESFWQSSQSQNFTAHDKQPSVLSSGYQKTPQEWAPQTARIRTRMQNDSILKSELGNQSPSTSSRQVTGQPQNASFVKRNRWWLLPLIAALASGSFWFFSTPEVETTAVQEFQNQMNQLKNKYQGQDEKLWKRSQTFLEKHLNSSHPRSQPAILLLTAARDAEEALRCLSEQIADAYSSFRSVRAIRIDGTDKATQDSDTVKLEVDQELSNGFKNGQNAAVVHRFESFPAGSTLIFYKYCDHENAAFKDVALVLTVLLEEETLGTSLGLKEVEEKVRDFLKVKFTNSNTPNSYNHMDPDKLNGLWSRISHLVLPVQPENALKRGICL
For experiment [20], the target named is Alpha-bungarotoxin (Bungarus multicinctus) (UniProt P60615). The experiment can be described thus: compounds binding labelled alpha-BTX control protein – biochemical, small-molecule microarray, Alexa647 label, 635/667 nm fluorescence, artefact control for SMM control protein annotation, profiling panel (AID 1117). The settings on record: alpha-BTX-A647 binding fluorescence, higher = more signal.
Chain of Alpha-bungarotoxin (Bungarus multicinctus) (P60615 whole entry, looked up): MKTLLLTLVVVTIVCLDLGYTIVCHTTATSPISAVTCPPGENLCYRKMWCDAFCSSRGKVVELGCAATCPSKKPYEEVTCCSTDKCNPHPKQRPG

Molecules are shown by their SMILES. The source made the active and inactive calls.

Chain of Fibroblast growth factor 10 (Homo sapiens) (O15520 whole entry, looked up): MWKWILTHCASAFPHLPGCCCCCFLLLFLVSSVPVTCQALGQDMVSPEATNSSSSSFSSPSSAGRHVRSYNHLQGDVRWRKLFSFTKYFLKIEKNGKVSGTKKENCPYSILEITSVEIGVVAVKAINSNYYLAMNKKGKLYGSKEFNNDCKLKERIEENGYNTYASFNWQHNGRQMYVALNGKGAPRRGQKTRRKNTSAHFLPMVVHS
Chain of Epidermal growth factor receptor (Homo sapiens) (P00533 whole entry, looked up): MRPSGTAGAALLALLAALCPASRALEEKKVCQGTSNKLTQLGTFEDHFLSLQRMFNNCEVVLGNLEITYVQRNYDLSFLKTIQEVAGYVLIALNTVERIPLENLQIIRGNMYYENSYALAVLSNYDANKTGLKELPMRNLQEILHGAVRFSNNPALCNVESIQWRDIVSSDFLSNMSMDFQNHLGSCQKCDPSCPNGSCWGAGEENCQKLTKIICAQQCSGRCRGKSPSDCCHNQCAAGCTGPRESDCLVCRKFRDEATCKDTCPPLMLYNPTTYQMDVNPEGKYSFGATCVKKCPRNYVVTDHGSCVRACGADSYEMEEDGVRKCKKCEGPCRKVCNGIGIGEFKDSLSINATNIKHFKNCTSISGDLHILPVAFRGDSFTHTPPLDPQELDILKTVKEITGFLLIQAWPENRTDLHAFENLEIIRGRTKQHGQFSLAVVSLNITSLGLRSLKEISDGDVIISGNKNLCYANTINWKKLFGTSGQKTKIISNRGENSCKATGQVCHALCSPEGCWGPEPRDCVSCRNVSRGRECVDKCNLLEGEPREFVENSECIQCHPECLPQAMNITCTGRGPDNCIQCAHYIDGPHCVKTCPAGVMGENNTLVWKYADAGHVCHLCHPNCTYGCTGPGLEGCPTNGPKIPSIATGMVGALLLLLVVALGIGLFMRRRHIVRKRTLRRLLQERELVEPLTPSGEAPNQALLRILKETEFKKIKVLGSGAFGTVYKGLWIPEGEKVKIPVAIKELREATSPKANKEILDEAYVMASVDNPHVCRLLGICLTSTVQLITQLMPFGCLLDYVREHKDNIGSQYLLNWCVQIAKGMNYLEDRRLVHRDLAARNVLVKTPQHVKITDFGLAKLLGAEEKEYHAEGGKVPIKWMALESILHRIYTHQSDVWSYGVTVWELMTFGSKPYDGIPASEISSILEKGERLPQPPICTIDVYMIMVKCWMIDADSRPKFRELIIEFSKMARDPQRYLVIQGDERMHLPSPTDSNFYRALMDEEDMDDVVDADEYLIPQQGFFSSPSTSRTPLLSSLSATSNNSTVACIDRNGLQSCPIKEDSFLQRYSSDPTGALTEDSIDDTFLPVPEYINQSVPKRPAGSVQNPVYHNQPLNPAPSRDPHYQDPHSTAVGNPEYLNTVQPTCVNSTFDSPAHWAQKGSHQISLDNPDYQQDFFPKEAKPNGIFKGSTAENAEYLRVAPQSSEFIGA
Chain of Dickkopf-related protein 1 (Homo sapiens) (O94907 whole entry, looked up): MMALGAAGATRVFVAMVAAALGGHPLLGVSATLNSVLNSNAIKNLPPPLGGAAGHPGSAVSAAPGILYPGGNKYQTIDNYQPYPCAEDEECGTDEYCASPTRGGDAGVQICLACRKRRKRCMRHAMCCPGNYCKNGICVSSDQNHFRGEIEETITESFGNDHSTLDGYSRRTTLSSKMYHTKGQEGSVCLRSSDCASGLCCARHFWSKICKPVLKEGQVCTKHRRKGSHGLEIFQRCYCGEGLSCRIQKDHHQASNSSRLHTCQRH

`O=C1C[C@@](C(=O)NCC(F)(F)F)(c2ccc([N+](=O)[O-])cc2)[C@@H](c2ccc(CO)cc2)N1CC12CC3CC(CC(C3)C1)C2`: the composite z-score in experiment [1] turned out to be 1.4; in [2], 1.09; in experiment [3], 0.957; in experiment [5], 1.44; in experiment [6], 1.07; in experiment [7], 1.13. Moreover, the composite z-score in experiment [8] was found to be 1.03; in experiment [9], 0.927; in experiment [10] it was 0.469; in experiment [11], 0.913; in [13] it was 0.309; in experiment [14] it was 0.835. Moreover, the composite z-score was determined as 0.569 in experiment [15]; 0.0044 in experiment [16]; 0.315 in [17]; 0.542 in experiment [18]; 1.31 in [19]; 0.987 in experiment [20]. Moreover, the z-score in experiment [4] was -2.11 (inactive); in experiment [12], -3.33.

Turning to `CCCNC(=O)[C@@]1(Sc2ccc(C)cc2)CC(=O)N(C2CCCCC2)[C@@H]1c1ccc(CO)cc1I`, the composite z-score in experiment [1] was 1.56; in experiment [2], 0.548; in [3], 0.91; in [5], 0.382; in experiment [6], 0.718; in experiment [7] it was -0.0215. For the same compound, the composite z-score is 0.192 in [8]; -0.122 in experiment [9]; -0.277 in experiment [10]; 0.0411 in experiment [11]; -0.153 in experiment [13]; 1.42 in experiment [14]. Besides, the composite z-score in experiment [15] was 0.86; in experiment [16] it was -0.0242; in experiment [17], 0.768; in experiment [18] it was 0.757; in [19], 0.982; in [20], 0.231. In addition, the z-score in experiment [4] is -0.703 (inactive); in experiment [12] it was -2.45.

With `CN(C)C(=O)[C@]1(CCS(=O)(=O)c2ccccc2)N=C(c2ccc(OCCCO)cc2)O[C@@H]1c1ccccc1`, the composite z-score in [1] was 1.45; in experiment [2] it was 0.483; in [3] it was 0.515; in experiment [5], 1.48; in [6], 1.26; in experiment [7] it was -0.0269. Besides, the composite z-score is 0.552 in experiment [8]; -0.323 in experiment [9]; 0.82 in experiment [10]; 1.44 in experiment [11]; 0.389 in experiment [13]; 1.72 in experiment [14]. Also, the composite z-score is 0.513 in experiment [15]; -0.034 in experiment [16]; 0.582 in experiment [17]; -0.565 in experiment [18]; 1 in [19]; 0.915 in experiment [20]. The z-score in experiment [4] is -0.621 (inactive); in [12], -2.25.

Consider `COc1ccc(C(=O)Nc2cccc(CN3C(=O)[C@]4(O[C@H](CCn5cc([C@H](O)c6ccccc6)nn5)[C@@H]([Si](C)(C)c5ccc(OC)cc5)[C@@H]4C)c4ccccc43)c2)cc1`, for which the composite z-score is 0.758 in [1]; 0.224 in [2]; 0.265 in experiment [3]; 0.26 in [5]; -0.266 in experiment [6]; -0.339 in [7]. Moreover, the composite z-score in [8] is 0.31; in experiment [9], -0.132; in [10] it was 1.41; in experiment [11], 1.38; in experiment [13], 0.126; in experiment [14], -0.0002. For the same compound, the composite z-score in [15] was -0.614; in experiment [16] it was -0.13; in experiment [17], -0.0793; in experiment [18], 0.189; in experiment [19], 0.361; in experiment [20], 1.09. Moreover, the z-score in [4] was -2.49 (inactive); in experiment [12] it was -5.19.

As for `CN1C(=O)C2C=CC(C(O)c3cc(C(F)(F)F)cc(C(F)(F)F)c3)N(Nc3ccccc3)C2C1=O` (stereo not given), the composite z-score is 0.395 in experiment [1]; -0.224 in [2]; 0.0811 in experiment [3]; 0.0307 in experiment [5]; -0.107 in experiment [6]; -0.0397 in [7]. The composite z-score was -0.247 in [8]; -0.887 in [9]; 0.0638 in experiment [10]; 0.792 in experiment [11]; -0.715 in [13]; 0.345 in experiment [14]. Further, the composite z-score was -0.151 in experiment [15]; -0.0346 in [16]; -0.138 in experiment [17]; 0.369 in experiment [18]; 1.68 in experiment [19]; 0.0299 in [20]. In addition, the z-score was 1.37 (inactive) in experiment [4] and -1.08 in [12].

Turning to `COc1ccc([Si](C)(C)[C@@H]2[C@@H](CC(=O)N3Cc4ccccc4C[C@H]3CO)O[C@]3(C(=O)N(Cc4ccc(N5CCC5=O)cc4)c4ccccc43)[C@H]2C)cc1`, the composite z-score in experiment [1] is 1.16; in [2], -0.259; in experiment [3] it was -0.1; in experiment [5], 0.46; in experiment [6] it was 0.852; in [7], 0.744. For the same compound, the composite z-score in experiment [8] is 1.06; in experiment [9], 0.644; in [10], 0.331; in [11] it was 1.02; in experiment [13] it was 0.759; in experiment [14] it was 1.04. Further, the composite z-score in [15] is -0.0245; in [16], -0.124; in experiment [17], -0.16; in experiment [18], -0.388; in experiment [19] it was 1.24; in [20] it was 0.963. Also, the z-score in [4] was -1.12 (inactive); in experiment [12], -3.58.

In the case of `C=CCC(OC(C)=O)[C@@H]1[C@@H](N(Cc2ccc(-c3cccc(C(F)(F)F)c3)o2)C(=O)Cc2ccc(OC)cc2)c2cc(OCCCO)ccc2N1C(=O)Cc1ccc2ccccc2c1` (stereo not given in full), the composite z-score in experiment [1] was 0.946; in [2], -0.178; in experiment [3] it was 0.406; in experiment [5], -0.0775; in [6] it was -0.953; in experiment [7], -0.749. In addition, the composite z-score in experiment [8] is -0.475; in experiment [9], -0.274; in experiment [10], 0.613; in experiment [11], -0.763; in experiment [13], -0.429; in experiment [14], -0.472. For the same compound, the composite z-score is -0.427 in [15]; -0.0383 in experiment [16]; -0.206 in [17]; -0.463 in experiment [18]; -0.33 in experiment [19]; 0.553 in experiment [20]. Also, the z-score in experiment [4] was -1.16 (inactive); in [12], 0.685.
